ChEMBL document CHEMBL3433997, “St. Jude Leishmania screening dataset” (2016)
Where “and” joins values, the source holds several entries; their conditions need not be identical. Equal values may be shown once.

The compounds below were run against Solute carrier family 2, facilitated glucose transporter member 1 (Homo sapiens) (UniProt P11166) (assay: ST_JUDE_LEISH: Cytotoxicity at 2uM final concentration against transgenic Leishmania Mexicana promastigotes LmGLUT1 that are glucose transport deficient and complemented with the human glucose transporter GLUT1. Activity is measured by DNA content using SYBR green in vitro).
Assay type: functional

Solute carrier family 2, facilitated glucose transporter member 1 (Homo sapiens), sequence (P11166 whole entry): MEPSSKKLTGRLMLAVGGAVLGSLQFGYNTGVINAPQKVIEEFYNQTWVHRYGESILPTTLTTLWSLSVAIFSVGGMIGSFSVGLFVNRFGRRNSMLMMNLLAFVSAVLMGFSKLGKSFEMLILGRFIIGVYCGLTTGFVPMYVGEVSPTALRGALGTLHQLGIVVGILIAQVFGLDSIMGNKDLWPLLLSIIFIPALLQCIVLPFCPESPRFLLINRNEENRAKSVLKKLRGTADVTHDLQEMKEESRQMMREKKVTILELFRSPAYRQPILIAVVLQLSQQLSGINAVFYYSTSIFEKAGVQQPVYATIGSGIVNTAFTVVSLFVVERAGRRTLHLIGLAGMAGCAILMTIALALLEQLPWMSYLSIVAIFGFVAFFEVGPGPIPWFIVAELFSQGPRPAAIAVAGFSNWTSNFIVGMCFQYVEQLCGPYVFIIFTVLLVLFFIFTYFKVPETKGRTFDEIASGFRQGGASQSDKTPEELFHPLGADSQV

Question: Which inhibition does the source give for `Nc1ncc(-c2ccc3nccc(-c4ccncc4)c3c2)cc1S(=O)(=O)N1CCOCC1` here?
Answer: The inhibition was 5.11%.

Question: `c1cc(CN2CCc3ccccc3CC2)cc(-c2c[nH]c3nc(NC4CCCC4)ncc23)c1` was tested. Which inhibition did it give?
Answer: Its inhibition is -0.02%.

Question: `CCOC(=O)c1cc(C(=O)NCCCCN2CCC(c3ccc(CC)cc3OCC)CC2)ccc1-c1ccc(C(F)(F)F)cc1` was tested. Which inhibition did it give?
Answer: Its inhibition is 10.1%.

Question: `Cc1cc(NCCCCCCCCNc2cc(C)nc3ccccc23)c2ccccc2n1` was tested. Which inhibition did it give?
Answer: Its inhibition is -0.97%.

Question: With `O=C1C(c2ccccc2)=C(Nc2cccc([N+](=O)[O-])c2)c2ccccc21` as the compound, how does the inhibition read?
Answer: Its inhibition is 4.58%.

Question: Which inhibition does the source give for `CC(Sc1nc2sccc2c(=O)n1C)C(=O)Nc1ccc2c(c1)OCO2` (centres undefined) here?
Answer: Its inhibition is 4.94%.

Question: With `COc1ccc2nc(C)cc(N/N=C/c3cccc([N+](=O)[O-])c3)c2c1` as the compound, how does the inhibition read?
Answer: Its inhibition is 8.97%.

Question: Which inhibition does the source give for `O=c1cc(NCCCNCc2cc(C(F)(F)F)ccc2Cl)[nH]c2ccccc12` here?
Answer: The inhibition was -0.91%.

Question: `C=C[C@H]1CN2CC[C@H]1C[C@H]2[C@H](O)c1ccnc2ccc(OC)cc12` was tested. Which inhibition did it give?
Answer: The inhibition was 7.23% and -4.42% and 0.77%.

Question: With `CC(=O)N(Cc1ccc(CC(C)NCCc2cccc(Cl)c2)cc1)Cc1ccc(CC(C)NCCc2cccc(Cl)c2)cc1` (centres undefined) as the compound, how does the inhibition read?
Answer: Its inhibition is 83.6%.

Question: `O=C(/C=C/c1ccc([N+](=O)[O-])cc1)N1CCC(NS(=O)(=O)c2ccc(Br)cc2)CC1` was tested. Which inhibition did it give?
Answer: Its inhibition is -0.08%.

Question: How did the inhibition turn out when `CCOc1cc(C)ccc1C1CCN(CCN2CCC(CNC(=O)c3ccc(-c4ccc(C(F)(F)F)cc4)cc3)CC2)CC1` was run?
Answer: Its inhibition is 0.7%.

Question: For `COc1ccc(N2CCN(c3nc(Nc4ccc(NC(C)=O)cc4)nc(N4CCCC4)n3)CC2)cc1`, which inhibition is on record?
Answer: Its inhibition is 0.68%.

Question: `Cc1cc(O)c(C(C)C)cc1C1(c2cc(C(C)C)c(O)cc2C)OC(=O)c2ccccc21` was tested. Which inhibition did it give?
Answer: Its inhibition is 8.43%.
